Assay results: PubChem BioAssay (EPA / NIEHS)
Inconclusive results are not listed. Calls of active or inactive are those of the source. Rule for the calls, unless noted: active = hit-call score of the fitted dose curve at least 0.9, where 1 is the maximum; inactive = score below 0.9.

Tests used:
[1] = APR_HepG2_CellCycleArrest_1hr: Apredica 1-hour HepG2 Assay for Cell Cycle Arrest (AID 2282666); details: high-content imaging, actives raise or lower the signal
Outline: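 HepG2 cells exposed for 1 h to 0.39–200 uM compound (0.5% DMSO). Fixed, Hoechst-stained nuclei imaged by ArrayScan; DNA content quantified by Cell Cycle analysis; bidirectional fit against DMSO.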

[2] = APR_HepG2_CellLoss_1hr: Apredica 1-hour HepG2 Assay for Cell Loss (AID 2282668); details: high-content imaging;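 note: curves fitted both ways against DMSO so gain or loss of cells counts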
Outline: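 HepG2 cells were treated for 1 h with compound at 0.39–200 uM, in duplicate, in 0.5% DMSO. After formaldehyde fixation, Hoechst 33342-stained nuclei were imaged on an ArrayScan to count cells. Data were fitted bidirectionally versus DMSO.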

[3] = APR_HepG2_MicrotubuleCSK_1hr: Apredica 1-hour HepG2 Assay for Microtubule CSK Stabilty (AID 2282669); details: HepG2 microtubule cytoskeleton imaging, actives raise or lower the signal
Outline: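 HepG2 cells exposed 1 h to 0.39–200 uM compound (0.5% DMSO, duplicates), then formaldehyde-fixed, permeabilized and immunostained for alpha-tubulin with Hoechst nuclei. Imaged by ArrayScan high-content analysis; bidirectional fit versus DMSO.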

[4] = APR_HepG2_NuclearSize_1hr: Apredica 1-hour HepG2 Assay for Nuclear Size (AID 2282670); details: high-content imaging, actives raise or lower the signal
Outline: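 HepG2 cells dosed 1 hr with 0.39–200 uM compound (0.5% DMSO), formaldehyde-fixed, Hoechst 33342-stained and imaged at 20x; nuclear diameter from nuclear stain, fitted bidirectionally against DMSO.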

[5] = APR_HepG2_p53Act_1hr: Apredica 1-hour HepG2 Assay for p53 Activation (AID 2282671); details: high-content imaging, actives raise or lower the signal
Outline: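 HepG2 cells treated 1 h with compound at 0.39–200 uM (10 concentrations, duplicate) in 0.5% DMSO. Formaldehyde-fixed, permeabilised cells immunostained for p53 with Hoechst 33342; high-content imaging, bidirectional fit versus DMSO.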

[6] = APR_HepG2_MitoticArrest_1hr: Apredica 1-hour HepG2 Assay for Mitotic Arrest (AID 2282672); details: high-content imaging, actives raise or lower the signal
Outline: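 HepG2 cells exposed 1 hr to compounds at 0.39–200 uM (0.5% v/v DMSO final), then fixed in 3.7% formaldehyde and immunostained for phospho-histone H3 with Hoechst 33342. Mitotic arrest scored by automated fluorescence imaging, fitted bidirectionally versus DMSO.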

[7] = APR_HepG2_P-H2AX_1hr: Apredica 1-hour HepG2 Assay for H2AX Phosphorylation (AID 2282673); details: high-content imaging, actives raise or lower the signal
Outline: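 HepG2 dosed 1 hr at 0.39-200 uM (0.5% DMSO final), duplicate. Fixed in 3.7% formaldehyde, Triton permeabilized, immunostained for phospho-histone H2A.x (1:200) with Hoechst 33342; ArrayScan 20x imaging, bidirectional fit vs DMSO.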

[8] = APR_HepG2_MitoMembPot_1hr: Apredica 1-hour HepG2 Assay for Mitochondrial Membrane Potential (AID 2282675); details: imaging, actives raise or lower the signal
Outline: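 HepG2 cells dosed 1 hour with 0.39–200 uM compound in duplicate, 0.5% DMSO final. MitoTracker Red CMXRos (250 nM, 30 min) loaded before formaldehyde fixation; fluorescence quantified by high-content imaging, bidirectional fitting versus DMSO.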

[9] = APR_HepG2_CellCycleArrest_24hr: Apredica 24-hour HepG2 Assay for Cell Cycle Arrest (AID 2282905); details: imaging, actives raise or lower the signal;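 note: cell cycle arrest scored as ratio of 2N to 4N nuclear DNA content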
Outline: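 Cell cycle arrest is scored from nuclear DNA content measured by high-content imaging of Hoechst 33342-stained HepG2 cells following 24-hour treatment at ten concentrations up to 200 uM, with DMSO as baseline.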

[10] = APR_HepG2_StressKinase_1hr: Apredica 1-hour HepG2 Assay for Stress Kinase (AID 2282906); details: HepG2 stress kinase (phospho-c-Jun) imaging, actives raise or lower the signal
Outline: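 HepG2 cells dosed 0.39-200 uM (0.5% DMSO) for 1 h, then formaldehyde-fixed. Stress kinase read by phospho-c-Jun immunofluorescence using high-content imaging; bidirectional fit vs DMSO.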

[11] = APR_HepG2_NuclearSize_24hr: Apredica 24-hour HepG2 Assay for Nuclear Size (AID 2282907); details: high-content imaging, actives raise or lower the signal
Outline: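 Compounds in DMSO (final 0.5%) were added to human HepG2 hepatoma cells at ten concentrations up to 200 uM for 24 hr. Fixed nuclei were stained with Hoechst 33342, and nuclear diameter was quantified from automated images.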

[12] = APR_HepG2_CellLoss_24hr: Apredica 24-hour HepG2 Assay for Cell Loss (AID 2282908); details: high-content imaging;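 for AC50: fit in both directions so a hit may be cell loss or gain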
Outline: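 Cell number is quantified by fluorescence imaging of Hoechst 33342-stained nuclei following dosing at 0.39–200 uM in 0.5% DMSO. Curves are fitted in both directions from the DMSO baseline.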

[13] = APR_HepG2_MicrotubuleCSK_24hr: Apredica 24-hour HepG2 Assay for Microtubule CSK Stabilty (AID 2282909); details: HepG2 microtubule cytoskeleton imaging, actives raise or lower the signal
Outline: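 Steps: dose HepG2 for 24 h (0.39–200 uM, 0.5% DMSO); fix 30 min in 3.7% formaldehyde at room temperature; permeabilize; stain alpha-tubulin 60 min; image microtubule cytoskeleton at 20x. Signal change fitted in both directions relative to DMSO.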

[14] = APR_HepG2_MitoticArrest_24hr: Apredica 24-hour HepG2 Assay for Mitotic Arrest (AID 2282910); details: high-content imaging, actives raise or lower the signal
Outline: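 Compounds are dosed onto HepG2 cells across ten concentrations up to 200 uM for 24 hr. Cells are then fixed in 3.7% formaldehyde, permeabilised, and labelled for phospho-histone H3 and nuclei; images are scored by cell cycle analysis and fitted bidirectionally relative to DMSO.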

[15] = APR_HepG2_MitoMembPot_24hr: Apredica 24-hour HepG2 Assay for Mitochondrial Membrane Potential (AID 2282911); details: imaging, actives raise or lower the signal
Outline: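 Human hepatoma HepG2 cultures received ten compound concentrations up to 200 uM for 24 hr. Membrane-potential dye signal, captured by automated fluorescence microscopy, was scored for gain or loss against DMSO controls.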

[16] = APR_HepG2_MitoMass_24hr: Apredica 24-hour HepG2 Assay for Mitochondrial Mass (AID 2282912); details: high-content imaging, actives raise or lower the signal
Outline: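 The liver line HepG2 was dosed in duplicate across a 0.39–200 uM series, with final DMSO held at 0.5% v/v, and harvested at 24 hr. High-content imaging measured mitochondrial dye staining.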

[17] = APR_HepG2_p53Act_24hr: Apredica 24-hour HepG2 Assay for p53 Activation (AID 2282913); details: high-content imaging, actives raise or lower the signal;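 note: p53 protein immunofluorescence averaged per cell in HepG2 with Hoechst nuclei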
Outline: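 Automated fluorescence imaging quantifies p53 immunostaining in HepG2 cells after a 24 hr exposure (0.39–200 uM, duplicate, 0.5% DMSO). Nuclei are located by Hoechst 33342 staining.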

[18] = APR_HepG2_CellCycleArrest_72hr: Apredica 72-hour HepG2 Assay for Cell Cycle Arrest (AID 2282914); details: high-content imaging, actives raise or lower the signal
Outline: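 Cell cycle arrest in HepG2 was scored from nuclear DNA content after 72 hr compound treatment (0.39–200 uM). Activity, either gain or loss, was fitted against the DMSO baseline.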

[19] = ACEA_ER_80hr: ACEA Biosciences xCELLigence Real-Time Cell Analysis on Estrogen Receptor Agonism for Proliferation (AID 2282667; active = hit-call score of the fitted dose curve at least 0.9, where 1 is the maximum); details: T47D proliferation, impedance (xCELLigence), 80 h
Outline: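 Cell-growth kinetics were measured by impedance in T47D cells treated continuously with compound (top 100 uM final, 1:4 steps, 8 points). Activity at 80 h was scored as signal gain over the DMSO baseline.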

[20] = APR_HepG2_MitoMass_1hr: Apredica 1-hour HepG2 Assay for Mitochondrial Mass (AID 2282674); details: high-content imaging, actives raise or lower the signal
Outline: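 HepG2 cells dosed 1 hr with 0.39-200 uM compound (0.5% DMSO), duplicate wells. Mitochondria stained with 250 nM MitoTracker Red CMXRos for 30 min before formaldehyde fixation, imaged at 20x by ArrayScan; bidirectional fit versus DMSO.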

Measured: AC50

Cc1ccc(N=CN(C)C=Nc2ccc(C)cc2C)c(C)c1
active: [8] 108 µM | [10] 75.4 µM | [12] 117 µM | [15] 44.7 µM
not listed: [19] | [20]
inactive: all other assays above

COP(=S)(OC)SCn1nnc2ccccc2c1=O
active: [18] 100 µM
not listed: [2] | [3]
inactive: all other assays above

COC(=O)c1c(C(F)F)nc(C(F)(F)F)c(C2=NCCS2)c1CC(C)C
active: [13] 91.6 µM
not listed: [3] | [4] | [6] | [14]
inactive: all other assays above

COC(=O)NC(=S)Nc1ccccc1NC(=S)NC(=O)OC
active: [13] 28.6 µM | [15] 26 µM | [18] 100 µM
not listed: [3] | [4] | [19] | [20]
inactive: all other assays above

CC1(C)C(C=C(Cl)Cl)C1C(=O)OC(C#N)c1cccc(Oc2ccccc2)c1 (centres undefined)
active: [9] 35.1 µM
not listed: [1] | [2] | [3] | [4] | [6] | [19] | [20]
inactive: all other assays above

CC(C)NC(=O)N1CC(=O)N(c2cc(Cl)cc(Cl)c2)C1=O
not listed: [1] | [2] | [3] | [6] | [14] | [20]
inactive: all other assays above

COc1cc(Cl)c(OC)cc1Cl
not listed: [1] | [2] | [3] | [4] | [6] | [19]
inactive: all other assays above

CCCCC(O)(Cn1cncn1)c1ccc(Cl)cc1Cl (centres undefined)
active: [12] 88 µM | [13] 103 µM | [17] 105 µM
not listed: [1] | [2] | [4] | [6] | [14]
inactive: all other assays above

Cc1cc(C)nc(Nc2ccccc2)n1
active: [9] 43.7 µM | [15] 75.7 µM | [18] 61.8 µM
not listed: [1] | [2] | [3] | [19] | [20]
inactive: all other assays above

CN/C(=N\[N+](=O)[O-])NCc1cnc(Cl)s1
not listed: [1] | [2] | [3] | [4] | [14] | [20]
inactive: all other assays above

Nc1c(Cl)c(F)nc(OCC(=O)O)c1Cl
not listed: [1] | [2] | [4] | [6] | [19] | [20]
inactive: all other assays above

CC(C)(C)C(=O)C(Oc1ccc(Cl)cc1)n1cncn1 (centres undefined)
active: [19] 22.5 µM | [18] 82.2 µM
not listed: [1] | [2] | [3] | [4] | [6]
inactive: all other assays above

CCN(CC)C(=O)C(C)Oc1cccc2ccccc12 (centres undefined)
active: [18] 106 µM
not listed: [1] | [2] | [6] | [20]
inactive: all other assays above

CS(=O)(=O)c1ccc(C(=O)C2C(=O)CCCC2=O)c([N+](=O)[O-])c1
not listed: [1] | [2] | [14]
inactive: all other assays above

Cn1c(-c2ccccc2)cc(-c2ccccc2)[n+]1C
active: [19] 2.11 µM
not listed: [1] | [2] | [14]
inactive: all other assays above

CCCCC(C#N)(Cn1cncn1)c1ccc(Cl)cc1 (centres undefined)
not listed: [1] | [14] | [19]
inactive: all other assays above

CCCN(CC)CC1COC2(CCC(C(C)(C)C)CC2)O1 (centres undefined)
active: [13] 100 µM
not listed: [1] | [2] | [6] | [14] | [20]
inactive: all other assays above
